# From PubChem BioAssay
# Hits are enriched below; roughly 2.1% of the tested compounds scored in any of these assays.
# Wee1 stabilizer = Wee1 degradation inhibitors, primary screen, cell-based, HeLa, Wee1K328M-luciferase, luminescence. HeLa Luc-Wee1K328M stability; 100% = proteasome inhibitor MG132 effect. reporter increase, % at 5 µM. 1.2% of 220,000 active. AID 1321, 2008;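 active means activation above the mean of all tested compounds plus 3 SD, set per screening run, cut at about 8.8% in these data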;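 further: cells exposed to compound for 20 h before luminescence read; 0% = DMSO alone and 100% = MG132 at 30 µM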
# Target sequence (P30291 whole entry K328M): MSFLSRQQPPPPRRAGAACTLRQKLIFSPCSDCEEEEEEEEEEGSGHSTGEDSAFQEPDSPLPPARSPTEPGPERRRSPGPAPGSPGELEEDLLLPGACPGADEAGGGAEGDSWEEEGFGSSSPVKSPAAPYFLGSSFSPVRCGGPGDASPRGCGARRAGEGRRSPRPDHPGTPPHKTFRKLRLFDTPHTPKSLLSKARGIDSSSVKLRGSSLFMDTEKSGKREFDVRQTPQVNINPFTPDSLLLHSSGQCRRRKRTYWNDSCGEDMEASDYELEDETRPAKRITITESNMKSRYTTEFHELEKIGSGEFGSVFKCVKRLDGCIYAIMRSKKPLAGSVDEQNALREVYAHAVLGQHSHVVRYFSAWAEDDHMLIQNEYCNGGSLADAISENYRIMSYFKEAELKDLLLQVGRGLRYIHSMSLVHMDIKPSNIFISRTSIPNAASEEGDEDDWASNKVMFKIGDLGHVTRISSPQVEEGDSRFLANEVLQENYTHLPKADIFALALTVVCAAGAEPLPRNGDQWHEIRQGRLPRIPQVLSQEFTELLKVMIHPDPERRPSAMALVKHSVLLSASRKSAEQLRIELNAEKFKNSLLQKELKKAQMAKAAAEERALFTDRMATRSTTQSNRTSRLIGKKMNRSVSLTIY
# HIF activator = HIF pathway transcriptional activators, primary screen, cell-based, U2OS HRE-luciferase, luminescence; AID 1910, 2009; U2OS HRE-luciferase reporter; normalized: DMSO 0%, desferrioxamine 100%; 0.32% of 300,000 active; activation, % at 7.5 µM (by protocol);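 active means mean activation of at least 10% of the iron chelator positive control signal, with at least half of replicates also reaching 10%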
# KLF5 inhibitor = KLF5 expression inhibitors, primary screen, DLD-1 cells, luminescence; DLD-1 KLF5 promoter-luciferase reporter; inhibition, % at 5 µM; 0.23% of 290,000 active;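 active means inhibition above a per-plate limit of that plate's mean compound inhibition plus 3 SD, cut at about 60% in these data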;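 further: 0% = DMSO wells and 100% = LY294002 at 200 µM; higher means less KLF5 promoter-driven luciferase light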
# Platelet DG rel = inhibitors of platelet dense granule secretion, primary screen, cell-based, MLPCN, human platelets | human platelet-rich plasma, SFLLRN dense granule ATP release, luminescence | inhibition, %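 (compounds screened at 7.5 µM in platelet-rich plasma)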 | 0.22% of 300,000 active;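 active means mean replicate score, as percent of positive control, at or above 50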
# aSyn UTR inh = MLPCN primary screen, SNCA 5' untranslated region. alpha-synuclein 5'UTR reporter, inhibitor activity. inhibition, % (tested at 7.5 µM). 0.82% of 300,000 active. AID 1813, 2009; in the data active means inhibition above about 60%;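 further: H4 neuroglioblastoma cells stably carrying SNCA 5'UTR luciferase fusion; 0% = DMSO wells and 100% = positive control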
# * marks the source's active call; other numbers are inactive results; . = not tested or not shown.
SMILES,Wee1 stabilizer,HIF activator,KLF5 inhibitor,Platelet DG rel,aSyn UTR inh
N=C1C(c2ccccc2)=C(O)CN1c1cccc(S(=O)(=O)NCc2ccco2)c1,9.2*,0.0,-0.7,1.3,8.5
Cc1cc(NC(=O)CSc2nc3c(c(=O)n2C)SCC3)no1,.,-0.4,-15.6,-8.8,-18.0
O=C(c1cc(-c2ccc(Cl)cc2)on1)N1CCOCC1,-1.0,-0.2,-161.5,0.0,1.5
O=C(CSc1nc(=O)n(CCN2CCOCC2)c2c1CCCC2)Nc1ccc(F)cc1F,.,1.1,.,15.0,-14.9
N#Cc1ccccc1NS(=O)(=O)c1cc2c3c(c1)CCC(=O)N3CCC2,.,-0.4,.,3.2,11.2
CN(C)CCCN(C(=O)c1ccc(S(=O)(=O)N2CCc3ccccc3C2)cc1)c1nc2ccc(F)cc2s1,.,-4.2,-21.2,20.7,98.9*
Cc1ccc(-c2cc(C(=O)O)c3cc(Br)ccc3n2)o1,9.0*,-0.5,-0.9,8.2,8.1
O=S(=O)(c1ccc(Cl)c(Cl)c1)c1snnc1-c1ccccc1,1.3,-0.1,19.4,-2.5,118.1*
CCN(CC)CCNC(=O)/C(=N\O)c1ccccn1,-2.2,0.2,-3.6,4.8,-2.5
CC1CCN(C(=O)Cn2nnc(-c3ccc(N)cc3)n2)CC1,.,0.4,-33.9,2.0,16.8
C/C(=N\N=C(N)N)c1cc(Cl)ccc1Cl,-1.6,-0.2,-3.0,10.8,64.7*
Cc1cccc(C(=O)N=c2sccn2C)c1[N+](=O)[O-],.,4.2,-83.0,-3.2,-133.5
CCCCNC(=O)c1sc2nc(C)cc(COC)c2c1-n1cccc1,-2.2,-0.3,-12.5,-1.4,-12.9
O=C(NC(=S)Nc1ccc(CN2CCCCC2)cc1)c1cc2ccccc2o1,1.2,0.0,-30.2,-1.3,-68.5
CN(C)c1ccc(-c2nc3cc(N)ccc3o2)cc1,.,-0.2,7.7,30.4,93.4*
COc1cc(C(=O)Cc2nc3ccccc3n2C)cc(OC)c1OC,.,0.0,12.1,-14.8,2.0
C=CCOc1ccc2nc(NC(=O)OC)[nH]c2c1,1.8,3.5,50.7,-2.0,65.9*
COc1ccc(S(=O)(=O)NCc2ccccn2)cc1NC(=O)c1ccccc1,.,2.4,47.5,5.8,-62.3
COc1cccc(N/C=C/C(=O)c2ccc(C)cc2)c1,.,3.7,-111.5,24.4,-23.5
O=C(N/N=C/c1sc(N2CCOCC2)nc1-c1ccccc1)c1cccc(S(=O)(=O)N2CCOCC2)c1,0.9,5.1,-2.8,-2.4,86.5*
N#CC1=C(N)Oc2cc(N)ccc2C1c1ccc(F)cc1F (centres undefined),.,-3.9,-13.5,21.1,-17.3
O=C(Cn1cc(SCc2cccc(Cl)c2)c2ccccc21)N1CCOCC1,10.6*,1.6,-18.5,-46.8,-152.6
CC(C)CC(NC(N)=O)C(=O)NCCc1ccc(Cl)cc1 (centres undefined),10.6*,-0.3,-31.0,-4.5,-31.0
CC1CC(=O)NN=C1c1ccc(NCCO)c([N+](=O)[O-])c1 (centres undefined),-1.9,0.2,-32.0,88.5*,76.1*
COc1cc(OC)cc(-c2cc3nc(C)c(CCC(=O)NCc4ccccc4)c(C)n3n2)c1,-0.2,-3.3,27.1,4.2,75.0*
SMILES,Wee1 stabilizer,HIF activator,KLF5 inhibitor,Platelet DG rel,aSyn UTR inh
C[C@@H](NC(=O)[C@@H]1Cc2ccccc2CN1C(=O)OC(C)(C)C)C(=O)NC1CCCCC1,.,-0.1,-16.2,-6.1,-4.2
COc1ccc(CN(C(=O)c2cc(=O)c3ccccc3o2)C2CCS(=O)(=O)C2)cc1OC (centres undefined),.,-0.1,-16.6,2.6,-2.4
O=C(NCc1nc2ccccc2[nH]1)C1=C[C@@H](c2ccc3c(c2)OCO3)C[C@@H](OCc2ccc(CO)cc2)O1,.,-0.8,.,-0.2,24.6
O=C(N/N=C/c1ccc(-c2cccc([N+](=O)[O-])c2)o1)c1ccccc1O,5.2,-0.3,-43.5,1.3,5.6
CCN1CCN(C(c2cccs2)C(C)NS(=O)(=O)c2ccccc2)CC1 (centres undefined),11.2*,-0.2,-20.9,-0.4,-25.8
N=c1n(Cc2ccc(Cl)cc2)c2ccccc2n1CC(O)COc1ccccc1 (centres undefined),1.5,-0.2,-2.7,6.0,-0.5
Cc1cc(C(=O)OCC(=O)c2cccc([N+](=O)[O-])c2)c2ccccc2n1,9.5*,0.0,-7.9,-9.5,-5.8
CN(CC(=O)Nc1ccc(F)c(F)c1F)C(=O)/C=C/c1ccc(Cl)cc1,-0.9,224.9*,-3.0,-8.1,11.9
COc1cc(C)c(C(C)C)cc1S(=O)(=O)n1cnc(C)c1,3.5,1.7,37.0,4.3,64.3*
CC(C)(C)C(=O)N1CCc2cc(-c3csc(N)n3)ccc21,-2.8,-0.9,-11.9,12.0,65.6*
Cc1ccc(C)c(OCc2nnc(NC(=O)c3ccc4c(c3)OCO4)s2)c1,10.7*,0.1,1.9,1.6,6.6
Cc1ccc(OCc2nc(-c3ccccn3)n[nH]2)cc1,9.1*,1.4,-65.3,4.0,-54.5
CC(C)NC(=S)NCc1cccs1,-0.4,0.0,-18.6,2.2,21.3
CC(C)Cn1c(/C=N/Nc2nc3ccccc3[nH]2)nc2ccccc21,-0.3,23.4*,-32.1,-0.5,-337.1
Cn1c2c(c(=O)c3ccccc31)CCCC2,.,0.6,-12.4,-1.2,-10.4
O=C(NCCCN1CCN(c2ccc(F)cc2)CC1)C1CCCN(c2ncnc3c2nc2n3CCCCC2)C1 (centres undefined),.,-0.8,-14.6,-8.5,11.9
Cc1nn(C)cc1CNC(=O)C1CCC(=O)N(CC2CCCCC2)C1 (centres undefined),.,0.0,-17.4,55.8*,5.4
COc1ccc(-c2csc(C)n2)cc1,9.0*,3.7,-24.6,0.6,-100.2
O=C1OCC2=C1C(c1ccc(F)cc1)CC(=O)N2c1ccc(F)cc1 (centres undefined),-0.6,-0.3,-15.4,3.6,-19.0
COc1ccc(N2CC(C(=O)Nc3nc4ccc(S(C)(=O)=O)cc4s3)CC2=O)cc1 (centres undefined),.,0.3,-32.9,-5.9,21.0
CCN(Cc1ccccc1)C(=O)CCNS(=O)(=O)c1ccc2c(c1)CC(C)N2C(C)=O (centres undefined),.,69.4*,-1.6,1.7,13.1
N=c1ccn(CC(=O)c2ccc(-c3ccccc3)cc2)cc1,-1.7,-0.5,-3.0,0.4,109.6*
CC(=O)Nc1cc(C(=O)N2CCc3ccccc3C2)ccc1Sc1ccc(Cl)cc1,9.6*,-0.6,-3.2,2.1,-26.7
Cc1ccc(-c2cc(C(=O)NCc3ccco3)c3ccccc3n2)o1,-1.7,-0.3,1.0,56.1*,-17.7
Cc1ccc(-c2[nH]ncc2C(=O)c2ccccc2C)c(O)c1,.,0.0,-18.5,-4.2,15.2
CN(C)CCCN(C(=O)c1ccc(S(=O)(=O)N2CCc3ccccc32)cc1)c1nc2ccc(F)cc2s1,.,0.4,4.7,-3.2,0.7
NNc1nc2ccc(F)cc2s1,2.6,1.7,-154.1,3.8,-254.0
NS(=O)(=O)c1ccccc1,14.3*,-0.2,-18.2,-3.1,-4.1
CCN1/C(=C/c2ccc3cc(C)ccc3[n+]2CC)Sc2ccccc21,-1.9,26.1*,41.2,3.4,99.9*
O=C(CSc1ccc(F)cc1)Nc1ccc(C2SCCS2)cc1,9.5*,3.2,-54.4,-9.0,-155.0
